Shiga toxin inh: A qHTS for Small Molecule Inhibitors of Shiga Toxin; actives 9.2% (n = 290,000); inhibition, % at 38.7 µM; Vero cells, Shiga toxin protein synthesis inhibition reporter; in the data active = inhibition mostly above about 28%, no sharp cut-off; inactive = mostly below about 43%; also: 0% is about no effect
Cycloheximide cs: Cycloheximide Counterscreen for Small Molecule Inhibitors of Shiga Toxin | cell reporter, cycloheximide protein synthesis inhibition counterscreen | max response, % | actives 12% (n = 300,000) | AID 2314, 2010; in the data active = max response mostly above about 13%, no sharp cut-off; inactive = mostly below about 14%; also: read at 38.3 µM for the half of the compounds with a filed dose; 0% is about no effect
Pf growth 48h: Primary qHTS for delayed death inhibitors of the malarial parasite plastid, 48 hour incubation; Potency, µM (titrated, usually from 28.7 µM), without a hit: top-dose activity change, negative = inhibition, actives largely listed as inhibitors; actives 5.9% (n = 310,000); AID 504832, 2011; P. falciparum luciferase growth in erythrocytes, 48 h; also: potency is read from the fitted curve at half-maximal effect; % is scaled to controls: 0 for no effect and ±100 for the full control effect
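In quantitative HTS format, infected erythrocytes bearing luciferase-reporter parasites were treated for a single generation at 37 C. Luminescence after adding detection reagent served as the growth measure.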
Pf growth 96h: Primary qHTS for delayed death inhibitors of the malarial parasite plastid, 96 hour incubation; Potency, µM (series often up to 28.7 µM), without a hit: at the top dose activity change, negative = inhibition, actives largely listed as inhibitors; AID 504834, 2011; actives 6.9% (n = 320,000); P. falciparum luciferase reporter growth, 96 h; also: potency is read from the fitted curve at half-maximal effect; % is scaled to controls: 0 for no effect and ±100 for the full control effect
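Cell-based qHTS: luciferase-tagged P. falciparum in erythrocytes (2% hematocrit, 0.05% parasitemia final) incubated with compounds for 96 hours, 37 C, 5% CO2; luciferase detection reagent then added and luminescence measured.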
HCV inh: qHTS Assay for Inhibitors of Hepatitis C Virus (HCV) | Huh7.5.1 HCVcc-Cre infection, luciferase reporter, 44 h | Potency, µM (doses to about 41.8 µM), without a hit: at the highest dose activity change, negative = inhibition, usual class: inhibitors | actives 3.4% (n = 340,000) | AID 651820, 2012; also: potency is read from the fitted curve at half-maximal effect; % is scaled to controls: 0 for no effect and ±100 for the full control effect
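Luciferase read-out (15 sec integration) after a 15 min room-temperature substrate step quantifies HCVcc-Cre infection. Cells, 1,000 per well, had compound added 4 h post-plating, then virus at ~0.5 moi, and were cultured 44 h.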
AMA1 RON2 block: qHTS for Inhibitors of AMA1-RON; Towards Development of Antimalarial Drug Lead: Primary Screen; Plasmodium falciparum AMA1 (3D7) - RON2 peptide interaction; AlphaScreen AMA1-biotinylated RON2 peptide binding; Potency, µM (titrated, usually from 58.2 µM), for the others: at the highest dose activity change, negative = inhibition, hits mostly inhibitors; actives 0.2% (n = 360,000); AID 720542, 2013;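 also: potency is read from the fitted curve at half-maximal effect; 0% = vehicle wells and -100% = peptide control; nearly all actives have a fitted effect of over 45% in size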
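AMA1 (3D7) with his tag at 25 nM final met compounds first, then biotinylated RON2 peptide at 25 nM; detection used donor plus acceptor beads, 10 µg/mL apiece, read by AlphaScreen after 30 min at room temperature.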
Active calls of the source: *; [ ] = dose if it differs, or a comment. Compounds with a hit are over-represented: about 21% of the library has one in this group of screens. Unless noted, calls follow the shape of the dose curve; as a rule, active = well fitted curve in the direction sought with a large enough effect; inconclusive = small, poorly fitted or top-dose-only effect, or another doubt; inactive = no such curve, though single readings can be large; an effect the other way counts as inactive or inconclusive.

Results for COC(=O)/C=c1/s/c(=C(\C#N)C(=O)NCc2ccco2)n(-c2ccccc2)c1=O ?
Shiga toxin inh: -11.5; Cycloheximide cs: -7.4; Pf growth 48h: -11.4%; Pf growth 96h: 6.57µM*; HCV inh: 2.2%; AMA1 RON2 block: 13.1%

What do the screens show for `CC1(C)C(Cl)C(=O)C(C(=O)c2ccccc2)C(=O)C1Cl` (stereo unspecified)?
Shiga toxin inh: -31.6; Cycloheximide cs: -2.7; Pf growth 48h: 204.0%; Pf growth 96h: inconclusive; HCV inh: 4.8%; AMA1 RON2 block: -0.5%

Results for CCOc1ccccc1NC(=O)NCc1ccccc1F ?
Shiga toxin inh: -3.6; Cycloheximide cs: 9.1; Pf growth 48h: 0.0%; Pf growth 96h: 0.8%; HCV inh: 11.2µM*; AMA1 RON2 block: -1.8%

Results for Cc1ccc(S(=O)(=O)Nc2cccc(-c3ccc(N4CCCCCC4)nn3)c2)c(C)c1 ?
Shiga toxin inh: 87.7*; Cycloheximide cs: 42.4*; Pf growth 48h: 51.2%; Pf growth 96h: inconclusive; HCV inh: inconclusive; AMA1 RON2 block: -14.8%

How did O=S(=O)(c1cccc(C(F)(F)F)c1)N1CCC(c2cc(-c3cccc4ccccc34)n[nH]2)CC1 do in these assays?
Shiga toxin inh: -3.1; Cycloheximide cs: -7.2; Pf growth 48h: inconclusive; Pf growth 96h: 10.4µM*; HCV inh: 0.9%; AMA1 RON2 block: -10.2%

Results for CCn1c(O)c(C=Nc2ccc(S(N)(=O)=O)cc2)c(=O)[nH]c1=S ?
Shiga toxin inh: 3.6; Cycloheximide cs: -1.9; Pf growth 48h: -1.4%; Pf growth 96h: 17.2%; HCV inh: 20.1%; AMA1 RON2 block: 0.0%

What do the screens show for `Cc1ccc(S(=O)(=O)NN=Cc2ccccc2Cl)cc1`?
AMA1 RON2 block: 1.6%

How did O=C(CSc1nnc(COc2ccccc2Cl)o1)Nc1ccccc1 do in these assays?
Pf growth 48h: -9.9%; Pf growth 96h: -17.0%; HCV inh: 2.3%; AMA1 RON2 block: -0.6%

Results for CCCCC(=O)NC(=S)Nc1cccc(C(=O)O)c1 ?
Shiga toxin inh: 60.4*; Cycloheximide cs: 9.2; Pf growth 48h: 34.3%; Pf growth 96h: inconclusive; HCV inh: 1.9%; AMA1 RON2 block: -24.9%

How did O=C(CS(=O)c1ccc(F)cc1)N1CCOCC1 (stereo unspecified) do in these assays?
Shiga toxin inh: 0.7; Cycloheximide cs: -5.0; Pf growth 48h: -4.8%[0.00184 µM]; Pf growth 96h: 9.3%; HCV inh: 4.7%; AMA1 RON2 block: -7.1%

What do the screens show for `C[C@@]12CCC=C[C@H]1[C@H](c1ccc3ccccc3c1Br)N(Cc1ccccc1)C2=O`?
Shiga toxin inh: -3.9; Cycloheximide cs: -9.0; Pf growth 48h: 9.28µM*; Pf growth 96h: 10.4µM*; HCV inh: inconclusive; AMA1 RON2 block: 1.7%

What do the screens show for `CCCCCOc1ccc(NC2=CC(=O)CCC2)cc1`?
Shiga toxin inh: 42.0; Cycloheximide cs: 4.4; Pf growth 48h: 13.1µM*; Pf growth 96h: inconclusive; HCV inh: 12.0%; AMA1 RON2 block: -20.6%

How did CCOC(=O)c1ccc(S(=O)(=O)N2CCN(C3CC(=O)N(c4ccccc4C(F)(F)F)C3=O)CC2)cc1 (stereo unspecified) do in these assays?
Pf growth 48h: 13.1µM*; Pf growth 96h: 11.7µM*; HCV inh: 19.3%; AMA1 RON2 block: -6.6%

Results for COc1ccc(Cn2c(=O)[nH]c3cc(C(=O)N4CCN(c5ccccn5)CC4)ccc3c2=O)cc1 ?
Shiga toxin inh: -16.6; Cycloheximide cs: 11.7; Pf growth 48h: inconclusive; Pf growth 96h: inconclusive; HCV inh: 3.6%; AMA1 RON2 block: 3.8%

How did O=C(CC1NCCNC1=O)Nc1ccc([N+](=O)[O-])cc1 (stereo unspecified) do in these assays?
Shiga toxin inh: 9.2; Cycloheximide cs: 0.8; Pf growth 48h: 8.0%; Pf growth 96h: 32.8%; HCV inh: 3.6%; AMA1 RON2 block: -0.4%

Results for CN(Cc1ccccc1)S(=O)(=O)c1ccc(NC(=S)NC(=O)C2CCCCC2)cc1 ?
Shiga toxin inh: -6.7; Cycloheximide cs: -2.2; Pf growth 48h: inconclusive; Pf growth 96h: 47.0%; HCV inh: 10µM*; AMA1 RON2 block: 27.3%

Results for COc1cc(/C=N/NC(=O)c2cc(-c3cccn3C)n[nH]2)cc(OC)c1OC ?
Shiga toxin inh: 18.1; Cycloheximide cs: -3.0; Pf growth 48h: 6.57µM*; Pf growth 96h: 22.8%; HCV inh: -5.9%; AMA1 RON2 block: 13.4%
